Compound activity from PubChem BioAssay.
Only some compounds are listed: those with a hit (about 27% of all), similar ones and a draw of the others.
CYP2C9 act: human CYP2C9 activators, primary screen, biochemical, luminescence; Cytochrome P450 2C9 (Homo sapiens), P11712; recombinant CYP2C9, luciferin-H conversion; hits give high values; factor 1 = untreated enzyme, 0 = blocked; activation factor at 5 µM; 96,000 tested, 1.4% active; AID 1024, 2008;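 active means activation factor of 2 or more for CYP2C9 at a 5 µM dose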
Cav32 inh: Cav3.2 calcium influx blockers – cell-based, Fluo-4 calcium fluorescence, FDSS, MLSMR library, primary screen. Voltage-dependent T-type calcium channel subunit alpha-1H (Homo sapiens), O95180. Cav3.2-expressing cells; hits give low values. B-score at 10 µM. 100,000 tested, 4% active;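 active means single-dose well whose peak fluorescence ratio is a statistical outlier from its plate by either plate-standardised score or position-corrected B-score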
CYP2C19 inhib: blockers of cytochrome P450 2C19 activity – biochemical, luminescence, ADME assay, primary screen; P33261; CYP2C19 Supersomes, luciferin-H EGE luminescence, 30 min; inhibition, % at 5 µM; 96,000 tested, 21% active; AID 778, 2007;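 active means CYP2C19 inhibition above a set limit at 5 µM in the primary screen, cut at about 50% in these data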
Target sequence (P33261 whole entry, looked up): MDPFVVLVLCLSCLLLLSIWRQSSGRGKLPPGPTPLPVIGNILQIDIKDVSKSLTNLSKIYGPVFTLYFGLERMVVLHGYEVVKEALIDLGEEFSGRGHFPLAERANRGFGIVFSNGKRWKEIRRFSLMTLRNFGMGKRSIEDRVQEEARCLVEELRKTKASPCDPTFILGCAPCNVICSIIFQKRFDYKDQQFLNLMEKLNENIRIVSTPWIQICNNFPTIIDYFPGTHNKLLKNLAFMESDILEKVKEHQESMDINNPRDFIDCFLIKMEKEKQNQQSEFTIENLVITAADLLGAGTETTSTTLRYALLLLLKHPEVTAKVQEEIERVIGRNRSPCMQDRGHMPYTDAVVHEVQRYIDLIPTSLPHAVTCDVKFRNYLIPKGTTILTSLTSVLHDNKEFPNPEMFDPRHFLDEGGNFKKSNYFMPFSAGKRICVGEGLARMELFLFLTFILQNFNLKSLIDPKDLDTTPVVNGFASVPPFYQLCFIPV
CYP2C19 act: human CYP2C19 activators, primary screen, biochemical, luminescence; Cytochrome P450 2C19 (Homo sapiens), P33261; recombinant CYP2C19, luciferin-H EGE luminescence; hits give high values; 0 = fully inhibited enzyme, 1 = untreated enzyme; activation factor at 5 µM; 96,000 tested, under 10 active;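 active means activation factor of at least 2 at 5 µM in the primary screen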
CYP2C9 inhib: blockers of cytochrome P450 2C9 activity – biochemical, luminescence, ADME assay, primary screen | 96,000 tested, 20% active | CYP2C9 Supersomes, luciferin-H conversion | inhibition, % at 5 µM | AID 777, 2007 | P11712;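 active means blocking of liver enzyme CYP2C9 beyond about 50% at 5 µM, limit read from the data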
Of the large screens only hits and unclear results are named; the others gave an inactive call.

CC(=O)c1c(C(C)=O)c(C)n(Cc2ccc(Cl)cc2)c1C	CYP2C19 inhib 86.5
Cc1ccc(CSc2nc3c(c(=O)[nH]c(=O)n3C)n2CCC(C)C)cc1	CYP2C19 inhib 61, CYP2C9 inhib 75
O=C(Nc1nc(-c2ccc(S(=O)(=O)N3CCCCCC3)cc2)cs1)c1cccs1	CYP2C9 inhib 53
COCCn1c(SCc2nc3ccccc3c(=O)[nH]2)nnc1-c1ccncc1	CYP2C19 inhib 52
CCOc1ccc(Oc2cc(NC(=O)c3ccco3)cc([N+](=O)[O-])c2)cc1	CYP2C9 inhib 53 (no result: Cav32 inh)
CCCCOc1ccc(Cl)cc1Nc1nc(NCCO)nc(N2CCCC2)n1	none (no result: CYP2C9 act, CYP2C19 inhib, CYP2C19 act, CYP2C9 inhib)
CC1CCCN(C(=O)C2CCN(CCCc3ccccc3)CC2)C1 (centres undefined)	none
C=CCNC(=O)c1onc(CSc2ccc(C)c(C)c2)c1C(=O)O	CYP2C19 inhib 94, CYP2C9 inhib 88
O=C(c1ccccc1F)N(Cc1ccc2c(c1)OCO2)Cc1cc2cc3c(cc2n2nnnc12)OCO3	CYP2C19 inhib 77.7, CYP2C9 inhib 50.3
Cc1ccc(NC(=O)CN2CCC(C(=O)c3ccc(F)cc3)CC2)cc1	Cav32 inh -5.23 (no result: CYP2C9 act, CYP2C19 inhib, CYP2C19 act, CYP2C9 inhib)
CCOC(=O)c1ccc(CC2S/C(=C(\C#N)C(C)=O)NC2=O)cc1 (centres undefined)	CYP2C9 inhib 62
CCOc1ccc(OCC)c(NC(=O)CN2CCN(c3cccc(C)c3C)CC2)c1	none (no result: CYP2C9 act, CYP2C19 inhib, CYP2C19 act, CYP2C9 inhib)
COC(=O)C[C@H]1c2cc(F)ccc2S(=O)(=O)N1C(C)C	none (no result: CYP2C9 act, CYP2C19 inhib, CYP2C19 act, CYP2C9 inhib)
OC1(C2(O)CC(c3ccccc3)ON2)CCCCC1 (centres undefined)	CYP2C19 inhib 77
COc1cccc(OCCNC(=O)c2cccc(OC)c2)c1	CYP2C19 inhib 97.2
Cc1nc(N2CCN(Cc3nc4ccccc4[nH]3)CC2)c2oc3ccccc3c2n1	CYP2C19 inhib 83.7, CYP2C9 inhib 92.4
COc1cccc(CNn2c(-c3cccc(C)c3)nc3ccccc3c2=O)c1	CYP2C19 inhib 98, CYP2C9 inhib 98
O=C(NCCCc1ccccc1)C1CC(=O)N(c2ccc3c(c2)OCCO3)C1 (centres undefined)	none (no result: CYP2C9 act, CYP2C19 inhib, CYP2C19 act, CYP2C9 inhib)
CCCNC(=O)NC(C(=O)OC)C12CC3CC(CC(C3)C1)C2 (centres undefined)	CYP2C19 inhib 69
Cc1ccc(C)c(NC(=O)CS(=O)(=O)c2cn(C)c3ccccc23)c1	none (no result: CYP2C9 act, CYP2C19 inhib, CYP2C19 act, CYP2C9 inhib)
Cc1ccc(S(=O)(=O)N(CCO)Cc2cc3ccc(C)c(C)c3[nH]c2=O)cc1	none
O=C(Oc1ccc(OC(=O)c2ccco2)c(S(=O)(=O)c2ccc(Br)cc2)c1)c1ccco1	CYP2C19 inhib 64, CYP2C9 inhib 72
O=C(NS(=O)(=O)c1ccccc1)c1ccccc1O	CYP2C9 inhib 89.3 (no result: Cav32 inh)
O=C(CNC(=O)c1ccco1)OCc1cccc(Cl)c1	none
N=c1c2c(-c3ccccc3)c(-c3ccccc3)n(Cc3ccco3)c2ncn1Cc1ccco1	Cav32 inh -9.3, CYP2C19 inhib 66, CYP2C9 inhib 83
CCOC(=O)C1CCN(c2c(Nc3ccc4c(c3)OCCO4)c(=O)c2=O)CC1	none
O=C(COC(=O)c1cccc2ccccc12)Nc1ncc(C(F)(F)F)cc1Cl	none
COc1ccccc1NC(=O)C(C)N1CCN(C/C=C/c2ccccc2)CC1 (centres undefined)	CYP2C19 inhib 60.0
O=S1(=O)CCC(S(=O)(=O)N2CCCCCC2)C1 (centres undefined)	none (no result: CYP2C9 act, CYP2C19 inhib, CYP2C19 act, CYP2C9 inhib)
CCOc1ccccc1CNC(=O)CCN1C(=O)COc2ccccc21	CYP2C19 inhib 75
Oc1ccc(Br)cc1-c1cc(-c2ccccc2F)[nH]n1	none
COC(=O)c1cc(Br)c(=O)n(-c2ccccc2F)c1	CYP2C19 inhib 50.6
O=C(O)c1cccc(N2C(=O)c3cccnc3C2=O)c1	none
CCCc1[nH]nc2c1C1(CCOC1C)C(C#N)=C(N)O2 (centres undefined)	none
CCOC(=O)C1CCCN(C(=O)CC(c2ccccc2)c2ccccc2)C1 (centres undefined)	none (no result: CYP2C9 act, CYP2C19 inhib, CYP2C19 act, CYP2C9 inhib)
Cc1cc(C)c(C)c(OCC(=O)N2CCCCCC2)c1	none
CC(C)CC(=O)c1c[nH]c(C(=O)NCCc2ccccn2)c1	none
Cc1cc(Cl)ccc1N(CC(=O)N=Nc1c(O)[nH]c2ccccc12)S(C)(=O)=O	CYP2C19 inhib 76.0, CYP2C9 inhib 53.0
CC(Sc1nnc(-c2cccnc2)n1-c1ccccc1)C(=O)NCc1ccc2c(c1)OCO2 (centres undefined)	CYP2C9 inhib 91
CCOC(=O)[C@@H]1[C@H]2COc3cc(OC)ccc3[C@@H]2N2C(=O)N(c3ccc(Cl)cc3)C(=O)[C@]12C	none (no result: CYP2C9 act, CYP2C19 inhib, CYP2C19 act, CYP2C9 inhib)
COc1ccccc1NC(=O)CSc1nnc(-c2ccncc2)o1	CYP2C19 inhib 84
COc1ccc(CCNC(=O)CN2CCC(C)CC2)cc1OC	none
CCCn1c2c(c(O)c(C(=O)Nc3ccccc3)c1=O)CCCC2	CYP2C9 inhib 76 (no result: Cav32 inh)
N/C(=N\S(=O)(=O)c1cccs1)c1ccccc1	CYP2C19 inhib 92 (no result: Cav32 inh)
CCN(CC)c1cccc(OC2=NS(=O)(=O)c3ccccc32)c1	none
CC(C)(C)NC(=O)C(c1ccccc1)N(C(=O)C1CSC(=O)C1)c1ccccc1 (centres undefined)	none
CCOc1cccc(C(=O)Nc2ccc(N3CCN(S(C)(=O)=O)CC3)cc2)c1	CYP2C9 inhib 52.7
CCOC(=O)N1CCN(C(=O)CSCC(=O)Nc2nc(-c3ccc4c(c3)OCO4)cs2)CC1	CYP2C9 inhib 73.1 (no result: Cav32 inh)
O=C(C(c1ccccc1)c1ccccc1)N1CCC(c2nc(-c3ccccc3Cl)no2)CC1	Cav32 inh -6.22 (no result: CYP2C9 act, CYP2C19 inhib, CYP2C19 act, CYP2C9 inhib)
CC(C)(C)c1ccc(CN(Cc2ccccc2)C(c2ccccn2)c2nnnn2C(C)(C)C)cc1 (centres undefined)	none
O=C(CSc1ccc2c(c1)OCCO2)Nc1ncc(Cl)cc1Cl	CYP2C19 inhib 75.8, CYP2C9 inhib 82.5
O=C(CCN1CCN(c2ccc(Cl)cc2)CC1)Nc1ccccc1F	CYP2C9 inhib 51
